Hit rate of the full screen: of about 96,000 compounds, about 19,000 (20%) were called active.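 Rule for the calls: active = blocking of liver enzyme CYP2C9 beyond about 50% at 5 µM (limit read from the data); inactive = the rest.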 These entries were drawn from the full list.
These compounds were tested against Cytochrome P450 2C9 (Homo sapiens) (UniProt P11712) (assay: blockers of cytochrome P450 2C9 activity – biochemical, luminescence, ADME assay, primary screen (AID 777)). Details: CYP2C9 Supersomes, luciferin-H conversion, at 5 µM, stronger effect = higher value.
Sequence of Cytochrome P450 2C9 (Homo sapiens) (P11712 whole entry, looked up): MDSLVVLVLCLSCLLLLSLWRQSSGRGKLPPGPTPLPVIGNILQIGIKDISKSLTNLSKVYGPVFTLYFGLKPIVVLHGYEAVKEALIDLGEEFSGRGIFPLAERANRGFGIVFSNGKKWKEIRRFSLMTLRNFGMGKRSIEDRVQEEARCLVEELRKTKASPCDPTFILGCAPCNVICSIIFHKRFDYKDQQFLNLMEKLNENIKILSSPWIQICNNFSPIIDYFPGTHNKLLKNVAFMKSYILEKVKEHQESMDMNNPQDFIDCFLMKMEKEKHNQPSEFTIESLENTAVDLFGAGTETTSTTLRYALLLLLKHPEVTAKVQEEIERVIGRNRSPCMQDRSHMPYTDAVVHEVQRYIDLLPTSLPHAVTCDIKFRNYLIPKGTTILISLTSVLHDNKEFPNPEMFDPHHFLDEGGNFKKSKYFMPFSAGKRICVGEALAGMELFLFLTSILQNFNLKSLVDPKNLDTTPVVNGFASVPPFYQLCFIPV

inhibition, inactive:
CCCn1c(=O)c(-c2ccccc2)c(O)c2ccccc21 1.5%
Cc1c(C(=O)N2CC(C)OC(C)C2)sc2nc(-c3ccccc3)cn12 (stereo unspecified) 1.3%
Cc1sc2c(c1C)c(=O)n(-c1ccccc1)c1nncn21 -2.8%
O=C(Nc1ncc2c(n1)-c1ccccc1OC2)c1ccc(Cl)cc1 25.3%
O=C(O)CSC(NC(=O)c1cccnc1)(C(F)(F)F)C(F)(F)F 3.1%
CCOC(=O)c1nnn(-c2nonc2-n2cccc2)c1CN1CCOCC1 16.6%
COc1ccc(S(=O)(=O)NC(CC(=O)NCc2ccccc2OC)c2ccco2)cc1 (stereo unspecified) -43.6%
O=C(Nc1ccccc1C(F)(F)F)c1cc(-c2ccc(O)cc2)on1 -234%
CCc1c(C)nc2cc(-c3cccs3)[nH]n2c1=O 30.3%
Cc1nc2ccccc2cc1O -22.9%
Fc1ccc(N2CCN(Cc3cnc(Oc4ccc(Br)cc4)s3)CC2)cc1 19.7%
CCOC(=O)N1CCN(C(=O)CN(C2CCCCC2)S(C)(=O)=O)CC1 0.7%
CSc1ccc(/C=N\NC(=O)COc2ccc(Cl)cc2Br)cc1 36%
Cn1c(-c2ccco2)nc2cc3ccccc3cc21 26.1%
C/C(=N\c1nc2ccccc2n1C)c1cc(Cl)ccc1O -7.5%
COc1ccc(CC(=O)Nc2sc(Cc3ccccc3)c(C)c2C(N)=O)cc1 20.4%
COC(=O)c1ccc(C(=O)OC)c(NC(=S)N2CCCCC2)c1 14%
Cc1cccc(C(=O)Nc2nnc(Cc3c[nH]c4ccccc34)s2)c1 -4.3%
O=C(COc1ccccc1)NCCc1nc2ccccc2[nH]1 28.6%
CCOn1c(SC(C)C)nc2ccccc2c1=O 17.6%
N#Cc1ccc(-c2ccc(F)cc2)nc1Sc1ccccc1 13.2%
CC1COC2C(O1)N(S(C)(=O)=O)CCN2S(C)(=O)=O (stereo unspecified) -18.1%
Cc1cccc(N2CCN(C(=O)C3CCN(S(=O)(=O)c4cnc[nH]4)CC3)CC2)c1C 30.4%
C=CCNC(=O)CCCOc1cccc(C)c1 -3.3%
O=C(NCc1ccccn1)c1c(O)c2c([nH]c1=O)CCCC2 15%
CSCC[C@H](NC(=O)NCc1cccs1)C(=O)O -6.8%
Cc1nnc(NCCO)c2ccccc12 -5.4%
COc1ccc(-n2cnc3cc(NCc4ccco4)ccc32)cc1 32.8%
CCC(=O)Nc1cccc(NC(=O)CSc2nnnn2C2CCCC2)c1 16.4%
CC1(C)CC(=O)C=C(NCc2ccncc2)C1 7.3%
COc1cc(C(=O)N(Cc2ccc(N(C)C)cc2)C2CCS(=O)(=O)C2)cc(OC)c1OC (stereo unspecified) 5.2%
N#C/C(=C1/CCCN1)c1ccccn1 7.3%
CCCc1[nH]nc2c1C(c1ccc(OC)c(Cn3nc(C)c(Br)c3C)c1)C(C#N)=C(N)O2 (stereo unspecified) 11.8%
Cc1[nH][nH]c(=O)c1N=Nc1ccccc1 25.4%
O=C(NCCCCCCCCCNC(=O)C(F)(F)F)C(F)(F)F 11.2%
CCCCN(CC)CCNC(=O)c1[nH]c(C)c(C(C)=O)c1C -14.6%
CC(Nc1nc(N2CCCC2)nc2ccccc12)c1ccccc1 (stereo unspecified) 11.6%
CCc1nnc(NC(=O)CSc2nnc(COc3ccc(C#N)cc3)n2-c2ccccc2)s1 30.3%
Cc1sc(NC(=O)C2C3CCC(O3)C2C(=O)O)c(C(=O)OC(C)C)c1-c1ccc(Cl)cc1 (stereo unspecified) 9.3%
CCC(=O)NNc1cc(=O)c2c(=O)n(C)c(=O)n(C)c2[nH]1 4%
CC(=O)OCc1cc2cc(C)ccc2[nH]c1=O -8%
Cn1c(=O)cc(SCC(=O)N2CCN(C(=O)c3ccco3)CC2)c2ccccc21 -14%
O=C(c1cccc(S(=O)(=O)N2CCOCC2)c1)N1CCOCC1 -6.1%
CCC(=O)Nc1ccc(S(=O)(=O)NCC2CCCO2)cc1 (stereo unspecified) -1.7%
COc1ccc(Nc2nc(-c3ccccc3)cs2)cc1 31.7%
CCOc1ccc(C(O)Cn2c(=N)n(CCN3CCCCC3)c3ccccc32)cc1 (stereo unspecified) 23.4%
CCCOc1ccc(N2C(=O)CC(N(CCc3ccc(S(N)(=O)=O)cc3)C(C)=O)C2=O)cc1 (stereo unspecified) -11.4%
COc1ccc(Cl)cc1C(=O)Nc1ccc(N(C)C(C)=O)cc1 -206%
C[N+](C)(C)CCNC(=O)c1c(O)c2c([nH]c1=O)CCCC2 6.6%
CC(=O)N=c1ncn(CC(COC(C)=O)OC(C)=O)c2nc[nH]c12 (stereo unspecified) 10.5%
NC(=O)c1ncc(C(F)(F)F)cc1Oc1ccc(F)cc1 7.9%
Cn1c(=O)n(C)c2cc(/C=N/NC(=O)c3cccc(Br)c3)ccc21 -21.3%
COC(=O)c1ccc(C2CC(=O)Nc3cc(OC)c(OC)cc32)cc1 (stereo unspecified) 30.2%
Cc1nc(CNS(=O)(=O)c2ccc(Oc3ccccc3)cc2)cs1 39.1%
O=C(Nc1cc2ccccc2oc1=O)C1CCCCC1 3.6%
CN(C)S(=O)(=O)c1ccc(NC(=O)COC(=O)c2n[nH]c3ccccc23)cc1 13.8%
Cc1cccc(NC(=O)/C(=C\c2ccco2)NC(=O)c2ccccc2)c1 32.5%
COc1ccc2c(c1)CCc1c(C(=O)Nc3c(C)n(C)n(-c4ccccc4)c3=O)noc1-2 14%

inhibition, active:
O=C(Nc1ccc(-n2ccnc2P(=O)(O)c2ccccc2)cc1)c1ccccc1Br 95.5%
Cc1ncc(CC(=O)n2cc(C(=O)c3cc(Cl)ccc3O)cn2)s1 81.1%
CCn1c(NC(=O)c2ccccc2)c(-c2cccs2)c(=O)c2ccccc21 86.7%
C=CCOC(=O)C1=C(C)NC(SCC(=O)OCC)=C(C#N)C1c1ccc(C)cc1 (stereo unspecified) 64.3%
O=C(Oc1ccc(-c2nc(-c3ccccn3)no2)cc1)c1ccccc1 87.2%
CCCc1nc(SCC(=O)Nc2ccccc2OC)c2c(=O)n(C)c(=O)n(C)c2n1 70.3%
CN(Cc1ccccc1)c1nc2c(c(=O)[nH]c(=O)n2C)n1CCSc1nc2ccccc2[nH]1 67.2%
Cc1ccc(-c2noc(CSc3nnc(-c4ccccc4)n3C)n2)cc1 88.3%
O=S(=O)(c1cccs1)N1CCN(Cc2ccccc2)CC1 69.5%
CCOC(=O)C(C)Sc1nc2ccccc2c(=O)n1CC1CCCCC1 (stereo unspecified) 78.8%
CC(C)CNC(=O)CC(c1ccccc1)c1c(O)ccc2ccccc12 (stereo unspecified) 71.2%
CN1CCN(c2ccc([N+](=O)[O-])c(Sc3nc4ccccc4[nH]3)c2)CC1 52.2%
Cc1ccc(Cn2ccc(NC(=O)c3cc(C(C)C)on3)n2)cc1 97.5%

From PubChem BioAssay AID777 (Sanford-Burnham Center for Chemical Genomics, 2007)
